Laboratory results from PubChem BioAssay AID1347428 (National Center for Advancing Translational Sciences (NCATS), 2020).
Screen size: about 91,000 compounds; about 290 (0.32%) were called active. Not shown: some 7% with an inconclusive outcome. The call rests on the fitted dose curve; in most records, active means well fitted inhibition curve with a large enough effect; inconclusive means small, poorly fitted or top-dose-only effect; inactive means no such curve, though single readings can be large or run the other way. The entries come from a sample that favours actives as a whole. Entries that show only a call come without a potency.

What follows are compounds tested against Single-stranded DNA cytosine deaminase (Homo sapiens) (UniProt Q9GZX7) (assay: Primary qHTS assay for inhibitors of Activation Induced Cytidine Deaminase (AID): AID signal). Conditions: AID deamination FRET fluorescence, UDG-coupled, 4 h; series mostly up to 115 µM.
Sequence of Single-stranded DNA cytosine deaminase (Homo sapiens) (Q9GZX7 whole entry, looked up): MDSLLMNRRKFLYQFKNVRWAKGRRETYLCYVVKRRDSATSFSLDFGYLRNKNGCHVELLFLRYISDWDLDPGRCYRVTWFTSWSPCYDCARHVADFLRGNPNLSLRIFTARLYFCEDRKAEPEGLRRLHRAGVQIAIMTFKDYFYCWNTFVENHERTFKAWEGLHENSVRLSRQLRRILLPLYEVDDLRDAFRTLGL
Excerpt: Assay Provider (PI) Patricia Gearhart Ph.D.
National Institute on Aging
National Institute of Health (NIH), Bethesda, MD
Assay Provider (PI) Rahul Kohli Ph.D.
Perelman School of Medicine
University of Pennsylvania, Philadelphia, PA
Activation-Induced Deaminase (AID) is a cytosine deaminase which converts cytosine into uracil within stretches of ssDNA. The presence of uracil in DNA initiates a cascade of mutagenic DNA repair to introduce point mutations and DNA double strand breaks. Specific targeting of AID to the immunoglobulin heavy chain loci (Igh) promotes mutagenesis in the antibody variable region for somatic hypermutation (SHM) or switch regions leading to class switch recombination (CSR). However, AID also plays a role in accumulating unnecessary mutations across the genome. Mis-targeting of AID results in the initiation of tumor development and leads to greater drug resistance among cancer cells when continually expressed. To identify an AID inhibitor, a small molecule library will be screened in collaboration with NCATS core facility at NIH. To confirm biological function, inhibitors will be examined in an in vitro murine B-cell activation assay and subsequent secondary validation screens. Top molecules will be further screened to identify inhibitory efficacy against a wild type primary splenocytes assay. Using these approaches, we hope to identify a small molecule with great efficacy and low toxicity for use as a molecular probe to further characterize AID's intricacies, or even as a therapeutic.
A FRET based analysis of cytosine deamination, was developed to identify potential inhibitors of AID catalytic activity. This screen has two signal output, Read 1 evaluates the AID inhibition response. The second readout (Read 2) evaluates UDG response and is uses as a counterscreen to exclude false positive inhibitors. Inhibition in AID and inactivity in the UDG signal is the desired outcome for this assay.
SEQUENCE No. (e.g., 1, 2, 3, etc.); […] (e.g., Cells, Incubation, Reagent, etc.); VALUE; DESCRIPTION
1a; Reagent; 3 uL; [4/3x] 1 uM AID/2.67 U/mL UDG
1b; Reagent; 3 uL; 2 U/mL UDG
1c; Reagent; 3 uL; 1 uM AID
2a; Compound; 46 nL; Follow-up plates (0.64 uM - 10 mM)
2b; Control; 46 nL; ATA ([…] - 10 mM)
3; Time; 10 min; incubation at room temperature
5; Time; 4 hr; incubation at room temperature
6; Reagent; 4 uL; [2x] 250 mM NaOH
7; Time; 15 sec; centrifuge at 1000 rpm
8; Time; 30 min; incubation at room temperature
9a; Detection; fluorescence (Read 1: AID); EnVision (PerkinElmer) plate reader, 540 excitation and 590 emission filters
9b; Detection; fluorescence (Read 2: UDG); EnVision (PerkinElmer) plate reader, 560 excitation and 665 emission filters
NOTES (numbers refer to sequence above)
1a; Reagents were dispensed in a medium-binding black solid-bottom Greiner plates (789176F) using a BioRptr liquid dispenser. Dispense 3 uL of [4/3x] 1 uM AID (provided by Kohli lab) and [4/3x] 2 U/mL UDG (NEB M0280L) into columns 1, 2, 5 to 48.
1b; Dispense 3 uL of [4/3x] 2 U/mL UDG into column 3.
1c; Dispense 3 uL of [4/3x] 1 uM AID into column 4.
2a; Compound (7-points [uM] (0.64; 3.2; 16; 80; 400; 2,000; 10,000; 20,000) double pin-transferred (Dip Factor = 2) using the Kalypsys (Wako USA) pintool equipped with a 1536 pinhead for a final concentration range of 7.32 nM - 114 uM. […]
9a; Fluorescence signal (column label AID) was read using the EnVision plate reader. […]
Further: nearly all actives have a fitted effect of over 25% in size.
Potency means the concentration at half of the fitted maximal effect.

Row | SMILES | Potency
1 | COc1cccc(CNCCc2ccccc2)c1 | inactive
2 | CC(=O)c1c(O)c(C)c(O)c(Cc2c(O)c3c(c(C(=O)/C=C/c4ccccc4)c2O)OC(C)(C)C=C3)c1O | 28.2 µM (active)
3 | COC1CC(OC2CCC3(C=O)[C@H]4CCC5(C)C(C6=CC(=O)OC6)CCC5(O)[C@@H]4CCC3(O)C2)OC(C)C1O (stereo not given in full) | inactive
4 | O=C(O)CCS(=O)(=O)C(Cl)Cl | inactive
5 | Cc1cccc2c(CCN)c[nH]c12 | inactive
